Data published in PubChem BioAssay AID1220 (Sanford-Burnham Center for Chemical Genomics, 2008).
The campaign covered roughly 190,000 compounds. About 1,300 (0.68%) were called active. Cut-off read from the data, not from the text of the source: active = inhibition above about 50%; inactive = the rest. What follows is part of a selection rich in actives, with near analogues and random picks from the rest.

What follows are molecules tested against Mannose-6-phosphate isomerase (Homo sapiens) (UniProt P34949) (assay: MPI inhibition at elevated mannose 6-phosphate – biochemical, fluorescence intensity, high mannose 6-phosphate, primary screen (AID 1220)). Conditions: recombinant PMI enzyme, coupled fluorescence intensity; at 20 µM; stronger effect = higher value.
Mannose-6-phosphate isomerase (Homo sapiens), sequence (P34949 whole entry, looked up): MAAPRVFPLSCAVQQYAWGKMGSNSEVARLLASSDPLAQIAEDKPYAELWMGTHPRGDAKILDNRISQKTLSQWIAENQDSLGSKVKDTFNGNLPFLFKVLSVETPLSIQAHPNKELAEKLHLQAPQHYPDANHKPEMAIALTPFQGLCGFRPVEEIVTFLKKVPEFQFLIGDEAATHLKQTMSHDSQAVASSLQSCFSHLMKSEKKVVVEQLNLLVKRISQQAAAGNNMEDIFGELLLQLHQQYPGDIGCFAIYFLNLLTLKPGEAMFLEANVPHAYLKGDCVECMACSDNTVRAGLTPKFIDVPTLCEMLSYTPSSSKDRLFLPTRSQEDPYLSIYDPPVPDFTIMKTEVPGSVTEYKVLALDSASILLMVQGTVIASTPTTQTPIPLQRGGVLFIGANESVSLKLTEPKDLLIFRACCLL

SMILES | inhibition
C=CCc1cccc(/C=N/NC(=O)CNc2ccccc2OC)c1O | -20.8% (inactive)
CCN(CC)c1ccc(N=Cc2ccc(N(CC)CC)cc2O)cc1 | 19.5% (inactive)
COc1ccc2c(c1)[nH]c1c(=O)n(Cc3ccco3)cnc12 | 20.7% (inactive)
Cc1nn(-c2ccccn2)c2c1-c1nc(N3CCOCC3)ncc1CC2 | 57.5% (active)
O=C(Nc1ccc2oc(Cc3ccc(Cl)cc3)nc2c1)c1cccnc1 | 7.7% (inactive)
COC(=O)c1ccccc1NC(=O)CNc1cc(Cl)ccc1N1CCOCC1 | 9.8% (inactive)
O=C(Nc1cccc2ccccc12)N1CCN(c2ncccn2)CC1 | 68.9% (active)
CNC(=S)N(Cc1ccco1)Cc1cc2cc3c(cc2[nH]c1=O)OCCO3 | 52.2% (active)
Cc1cc(N2CCN(c3ccc([N+](=O)[O-])c4cccnc34)CC2)c2ccccc2n1 | 46.7% (inactive)
COCCNC(=O)Cn1cc2c(n1)CCC(C)C2 (stereo not given) | 4.1% (inactive)
CCOC(=O)CNC(=O)CSc1nnc(-c2ccco2)n1N | 6.3% (inactive)
CC(=O)Nc1ccc(NS(=O)(=O)Cc2ccccc2)cc1 | 3.4% (inactive)
COc1ccc(CNS(=O)(=O)NCc2ccc(C)cc2)cc1 | -7.2% (inactive)
O=C(Nc1ccc([N+](=O)[O-])cc1)C1C(c2ccccc2)=C1c1ccccc1 | 1.6% (inactive)
COc1ccc2nc(N3CCCC3)c(C#N)cc2c1 | -5.8% (inactive)
Cn1c(=O)c(-c2ccccc2)nc2ccccc21 | 4.9% (inactive)
CCC(/C=C1\Sc2ccc(OC)cc2N1CCO)=C\c1sc2ccc(OC)cc2[n+]1CCO | 13% (inactive)
Cc1nnc(Sc2cc(NCCCO)c([N+](=O)[O-])c3nonc23)s1 | 39.9% (inactive)
CCN1CCc2c(C#N)c(N3CCOCC3)nc(N3CCOCC3)c2C1 | -3% (inactive)
CCCCN(C)C(=O)c1cc2cc3cc(OC)ccc3nc2o1 | 16.4% (inactive)
O=C1CN(C(=O)c2cc(Br)c(Br)s2)c2ccccc2N1 | 61.5% (active)
CCOc1ncccc1C(=O)OCC(=O)c1cc(C)n(Cc2ccco2)c1C | 12.1% (inactive)
O=C(Cn1ccc([N+](=O)[O-])n1)N1CCc2ccccc21 | 6.2% (inactive)
c1ccc2cc3c(NCCN4CCOCC4)ccnc3cc2c1 | 57% (active)

SMILES | inhibition
COc1ccc(NC(=S)Nc2ccccc2)cn1 | 8.5% (inactive)
O=C(Nc1ccc(NC(=O)C2CCCN2C(=O)OCc2ccccc2)cc1)c1ccco1 (stereo not given) | -8.3% (inactive)
COc1ccc(NS(=O)(=O)c2cccc(NC(=O)CCS(=O)(=O)c3ccccc3)c2)cc1 | 8.9% (inactive)
COc1cc(/C=N/NC(=O)C(Cc2c[nH]c3ccccc23)NC(=O)OCC(C)C)cc([N+](=O)[O-])c1O (stereo not given) | 6.2% (inactive)
Cc1cccc(C)c1NC(=O)CC1SC2=NCCN2C1=O (stereo not given) | 6.8% (inactive)
S=C(Nc1ccc2nc(-c3ccccn3)c(-c3ccccn3)nc2c1)N1CCOCC1 | -7.8% (inactive)
O=C(Nc1ccccc1-c1ccccc1)C1CCC1 | 8.4% (inactive)
CC(=O)NC(c1cccs1)c1cc([N+](=O)[O-])c2cccnc2c1O (stereo not given) | 43.2% (inactive)
COCCn1c(N)c(C(=O)NCC2CCCO2)c2nc3ccccc3nc21 (stereo not given) | 71.5% (active)
CC(NC(=O)C(Cc1ccccc1)NC(=O)c1ccccc1)C(=O)O (stereo not given) | -5.7% (inactive)
COc1ccc(-c2c(C)nn3c(N4CCC(C(=O)NCCN(C)C)CC4)cc(C)nc23)cc1OC | 5.7% (inactive)
O=[N+]([O-])c1cccnc1N1CCOCC1 | 7.1% (inactive)
CCOc1cc(NC(=S)Nc2ccccc2)c(OCC)cc1NC(=O)c1ccc(OC)cc1 | 56.8% (active)
COc1ccc(/C=N/NS(=O)(=O)c2ccc(C)cc2)cc1OC(=O)c1ccc(C)cc1 | -3.5% (inactive)
Fc1ccc(NC(=S)N/N=C/c2ccc(F)c(F)c2)c(F)c1 | -6.4% (inactive)
CCN1CCN(C(=O)C(C)Nc2ccc(OC)cc2OC)CC1 (stereo not given) | 58.6% (active)
c1cc(Nc2cccc3nccnc23)c2nccnc2c1 | 54.4% (active)
CCOC(=O)c1c(C)[n+]([O-])c2ccc3c(non3O)c12 | 10.7% (inactive)
CC1(C)CC(=O)C(N=Nc2cc(Cl)c(Cl)c(Cl)c2)=C(O)C1 | -3.4% (inactive)
O=C(CCc1ccccc1)Nc1ccc(N2CCCCC2)cc1 | 3.5% (inactive)
O=C(CCNc1cccc(F)c1)c1cccc([N+](=O)[O-])c1 | 40.6% (inactive)
CC(C)(C)NC(=O)COC(=O)Cc1ccc(Cl)cc1 | -0.9% (inactive)
COc1ccc2nc(N3CCC(C)CC3)c(C#N)cc2c1 | -5.3% (inactive)
CCOC(=O)C(Cc1ccc(Cl)cc1Cl)c1ccno1 (stereo not given) | 0.3% (inactive)

SMILES | inhibition
Cc1cc(=O)n(CCCO)c(O)c1C#N | 37.6% (inactive)
CSc1ccccc1NC(=O)COc1ccc(Cl)cc1 | 3.4% (inactive)
CCCCNC(=O)c1onc(CSc2ccccc2F)c1C(=O)O | -0.1% (inactive)
CC(C)Cn1[nH]c2c3c(ccc2c1=O)C(=O)c1ccccc1C3=O | 60.3% (active)
CC1(C)CC(=O)C2=C(C1)NC(=O)CC2c1ccc(F)cc1 (stereo not given) | -3.1% (inactive)
CC(C)CC1(C)NC(=O)N(CC(=O)NC(=O)Nc2ccc3c(c2)OCCO3)C1=O (stereo not given) | 7% (inactive)
CC1=C(C#N)C(=O)NC(=O)/C1=C\c1ccc(-c2ccc(C)cc2[N+](=O)[O-])o1 | 48.6% (inactive)
Oc1ccc(NC(=S)Nc2ccc(O)cc2)cc1 | 66.7% (active)
CCC(C)(C(=O)NC1CCCC1)N(Cc1cccs1)C(=O)c1ccccn1 (stereo not given) | 59.3% (active)
N#CCCn1cc(C(=O)N2CCOCC2)c(-c2ccc3c(c2)OCCO3)n1 | 5.1% (inactive)
O=c1cnnc(Nc2cccc(F)c2)[nH]1 | -14.5% (inactive)
CCOC(=O)N1CCN(S(=O)(=O)c2cccc3cccnc23)CC1 | -12.8% (inactive)
CN(C)c1cc2c(c(N(C)C)c1)C(=O)c1ccccc1C2=O | 50.3% (active)
CCOC(=O)c1cc2cc3ccccc3cc2[nH]1 | 53.2% (active)
CCOC(=O)c1nn(-c2ccccc2F)c2nc(-c3ccco3)c(C#N)c(=O)n12 | -13.6% (inactive)
COc1ccccc1NC(=O)NCC(=O)Nc1c(C)cccc1C | -13.9% (inactive)
Cc1ccc(NC2=CC(=O)C(=O)c3ccccc32)cc1 | 56.2% (active)
CCC(=O)NC(c1ccc([N+](=O)[O-])cc1)c1c(O)ccc2ccccc12 (stereo not given) | 14.3% (inactive)
O=C(CSCc1nc2ccccc2[nH]1)Nc1ccc(Oc2ccccc2)cc1 | 10.1% (inactive)
CCOc1ccc(N2C(=O)/C(=C/c3ccc(C)o3)N(C)C2=S)cc1 | 43.2% (inactive)
O=C(Oc1cccc2cccnc12)c1cccc(N2C(=O)C3C4CCC(C4)C3C2=O)c1 (stereo not given) | 51.9% (active)
CCOc1cc(C(N)=O)cc(Cl)c1OCC | 1.7% (inactive)
CC(=O)N1CC(c2ccccc2)C(c2ccc(Cl)cc2)=N1 (stereo not given) | 11.8% (inactive)
O=C(Nc1ccccc1)C1=C[C@H](c2ccc3c(c2)OCO3)C[C@H](OCCCCO)O1 | 12.1% (inactive)

SMILES | inhibition
O=C(CSc1nnc(-c2cccs2)n1-c1ccccc1)NCC1CCCO1 (stereo not given) | 5.8% (inactive)
COc1ccc2[nH]c(=O)c(CN(Cc3cccs3)C(=S)Nc3cccc(C)c3)cc2c1 | 5% (inactive)
CCN1C(=C(C#N)C#N)C=Cc2cc(C)ccc21 | 5.3% (inactive)
CC(C)CC1C(C#N)=C(N)OC2=C1C(=O)CC(c1ccccc1)C2 (stereo not given) | 57% (active)
CCOC(=O)C1=C(C)Nc2ncnn2C1c1ccccc1F (stereo not given) | -19.1% (inactive)
O=C(Oc1ccc2ccc(O)cc2c1)C1CCCCC1 | 55% (active)
CCOc1ccc(NC(=O)c2ccc(NC(=S)NC3CC3)cc2)cc1 | 12.4% (inactive)
CCCc1c(O)nc(SCC(=O)NCCc2ccc(OC)c(OC)c2)[nH]c1=O | 6.4% (inactive)
c1cncc(-c2nnc(-c3cccnc3)nn2)c1 | 62.4% (active)
O=C(CNc1ccccc1)c1ccc([N+](=O)[O-])cc1 | -90.7% (inactive)
CC(C)c1ccccc1NC(=S)NCc1ccccc1F | 1.9% (inactive)
CCc1nc2c(sc3nc4c(cc32)COC(C)(C)C4)c(=O)n1CCN(CC)CC | 3.8% (inactive)
CN(C)C=Nc1ncc2c3ccccc3n(CCN(C)C)c2c1C#N | 17.9% (inactive)
Cc1ccc(NC(=O)c2ccco2)c(NC(=O)C2CCCO2)c1 (stereo not given) | 11.8% (inactive)
O=C1NC(CCc2ccccc2)C(=O)N1Cc1ccc(Br)cc1 (stereo not given) | 10.5% (inactive)
Cc1c(N=CC=Nc2c(C)n(C)n(-c3ccccc3)c2=O)c(=O)n(-c2ccccc2)n1C | -5.1% (inactive)
Cc1cc(-c2ccco2)n(-c2ccccc2)n1 | 50.5% (active)
Cc1nn(CCO)c(C)c1Oc1ccccc1O | 4% (inactive)
S=C(NCc1ccc(Cl)c(Cl)c1)Nc1ccc2c(c1)OCO2 | 10.2% (inactive)
COc1ccc(/C=C2\SC(=O)N(CCC(=O)Nc3ccc(S(=O)(=O)Nc4nccs4)cc3)C2=O)cc1 | 8.6% (inactive)
CC(Oc1ccc(Br)cc1)C(=O)NCc1ccccn1 (stereo not given) | -0.8% (inactive)
COCCCNC(=O)Cc1ccccc1OC | -3.4% (inactive)
COc1ccc(-n2c(C)cc(C(=O)COc3ccc(C)nc3[N+](=O)[O-])c2C)cc1 | 41% (inactive)
